Source: PubChem BioAssay AID1224853 (National Center for Advancing Translational Sciences (NCATS), 2016)
Results filed as inconclusive are left out. Entries that show only a call come without a potency. Activity calls are given as the source filed them. Calls come from the whole dose curve; as a rule, active = well fitted inhibition curve with a large enough effect; inconclusive = small, poorly fitted or top-dose-only effect; inactive = no such curve, though single readings can be large or run the other way.

Assay: Confirmation assay for measurement of the activity of small molecule inhibitors on Zika virus induced Caspase-3 activity in human astrocytoma cells
Details: SNB-19 ZIKV-induced caspase-3/7, luminescence, 6 h; series mostly up to 46.1 µM
Text: National Center for Advancing Translational Sciences [NCATS] Johns Hopkins University School of Medicine Florida State University Assay Overview: Increase in the Caspase-3 activity indicates an activation of apoptosis cell death pathway caused by Zika virus infection in certain types of neuronal cells including human neural progenitor cells (hNPCs), astrocytes, and astrocytoma cell line (SNB-19). This cell-based caspase-3 activity assay measures the increased caspase-3 activity in the astrocytoma cell line (SNB-19) after a 6-hour Zika virus infection with a luminescence readout. A decrease in the luminescence signal in this assay by small molecule treatment indicates an inhibitory effect of that small molecule on the Zika virus induced caspase-3 activity that may correlate with its effect on reduction of Zika virus caused cell death.
Assay Protocol Summary: The medium for SNB-19 cells is composed of RPMI 1640 (ATCC, Cat.# 30-2001), 10% fetal bovine serum (FBS) (GE healthcare Life Sciences, Cat.# SH30071.03), and 1% Pen/Strep (Gibco, Cat.# 15140-122). A Caspase-Glo 3/7 assay kit (catalog number G8092; Promega, Madison, WI) was used to detect caspase-3 activity induced by Zika virus infection in human cells. The reagent mixture was reconstituted as described in the protocol from the manufacturer. Polystyrene tissue culture treated and PDL coated white plates were obtained from Greiner Bio-One (Monroe, NC). Cells were seeded in 384- or 1536-well assay plates and cultured at 37 C with 5% CO2 for 16 to 20 hours. The typical cell seeding density in the 1536-well plate assay is 250 cells/well in 3ul medium for SNB-19 cells in tissue culture treated plates. Compounds were added to cells and incubated for one hour before addition of ZIKV solution to cells (2 FFU/cell). After incubation at 37 C with 5% CO2 for 6 hours, the reagent mixture of Caspase-Glo 3/7 assay kit was added to each well, followed by incubation at room temperature for 30 minutes. The luminescence intensity of the assay plates was measured using a ViewLux plate reader (PerkinElmer). Data were normalized by using the cell-containing wells without ZIKV as a negative control (0% induction of caspase 3/7 activity) and wells containing ZIKV infected cells (Caspase-3 activity induced) as a positive control (100% induction of caspase 3 activity). The percentage inhibitions of the increased Caspase-3 activity by small molecule inhibitors were then calculated.

| SMILES | Potency |
| --- | --- |
| COc1ccc(CC2=NN3C([C@@H](CCc4ccccc4)[C@@H](C)O)=NC(C)C3C(=O)N2)cc1OC (stereo not given in full) | inactive |
| CC(C)(C)OC(=O)CN(Cc1ccc(Cl)cc1)Cc1ccc([N+](=O)[O-])s1 | inactive |
| Cc1ccc(C(=O)c2ccc(CC(=O)O)n2C)cc1 | inactive |
| CN(C)c1ccc(C(=C2C=CC(=[N+](C)C)C=C2)c2ccccc2)cc1 | inactive |
| Nc1ccc(-c2ccc3ccccc3n2)cc1 | 6.9 µM (active) |
| CC[C@]1(O)C[C@H]2CN(CCc3c([nH]c4ccccc34)[C@@](C(=O)OC)(c3cc4c(cc3OC)N(C=O)[C@H]3[C@@](O)(C(=O)OC)[C@H](OC(C)=O)[C@]5(CC)C=CCN6CC[C@]43[C@@H]65)C2)C1 | inactive |
| Nc1ncnc2c1ncn2[C@@H]1O[C@@H](CO)[C@H](O)[C@H]1O | inactive |
| CCCCCCCC/C=C/C(=O)O | inactive |
| Clc1ccccc1-c1nc(-c2ccncc2)no1 | 7.74 µM (active) |
| CN(C)c1cc(NC(=O)CNC(C)(C)C)c(O)c2c1C[C@@H]1C[C@H]3[C@H](N(C)C)C(=O)C(C(N)=O)=C(O)[C@@]3(O)C(=O)C1=C2O | inactive |
| C=CCCCCCCCCC(=O)O | inactive |
| COc1ccc(-c2coc3cc(O)ccc3c2=O)cc1 | 15.5 µM (active) |
| CN(C)c1ccc2cc(C(=O)N[C@@H](CCCN=C(N)CCl)C(=O)NCc3ccccc3)ccc2c1 | inactive |
| O=C(O)CCC(=O)c1ccc(-c2ccccc2)cc1 | 24.5 µM (active) |
| CN1CC(=O)N2C(Cc3c([nH]c4ccccc34)[C@H]2c2ccc3c(c2)OCO3)C1=O (stereo not given in full) | inactive |
| N[C@H](CSC(c1ccccc1)(c1ccccc1)c1ccccc1)C(=O)O | inactive |
| CC=CC[C@@H](C)C(=O)[C@H]1C(=O)N[C@@H](C(C)C)C(=O)N(C)CC(=O)N(C)[C@@H](CC(C)C)C(=O)N[C@@H](C(C)C)C(=O)N(C)[C@@H](CC(C)C)C(=O)N[C@@H](C)C(=O)N[C@H](C)C(=O)N(C)[C@@H](CC(C)C)C(=O)N(C)[C@@H](CC(C)C)C(=O)N(C)[C@@H](C(C)C)C(=O)N1C | inactive |
| CCCCCCOc1ccccc1C(N)=O | inactive |
| CN(C)c1ccc(/C=C2\C(=O)Nc3ccccc32)cc1 | 10.9 µM (active) |
| O=C(Nc1ncc([N+](=O)[O-])s1)c1cccs1 | 1.73 µM (active) |

| SMILES | Potency |
| --- | --- |
| COc1cc2nc(-c3ccc(N4CCN(C)CC4)cc3)nc(NCCN3CCOCC3)c2cc1OC | inactive |
| O=C(O)Cc1ccc(-c2ccccc2)cc1 | inactive |
| O=S(=O)(O)c1ccc2nc(-c3ccccc3)[nH]c2c1 | 1.73 µM (active) |
| COc1ccc(-c2cc(=S)ss2)cc1 | 15.5 µM (active) |
| Cc1nc(N)sc1-c1ccnc(Nc2ccc(N3CCOCC3)cc2)n1 | inactive |
| COCCn1c2c([n+](Cc3cnccn3)c1C)C(=O)c1ccccc1C2=O | 4.89 µM (active) |
| CN(C)c1ccc(N=NS(=O)(=O)O)cc1 | inactive |
| CCCCCCCCCCCC(=O)[O][Sn]([CH2]CCC)([CH2]CCC)[O]C(=O)CCCCCCCCCCC | inactive |
| Cc1cc(O)c2ccccc2c1O | inactive |
| O[C@@H](COc1cccc2ncccc12)CN1CCN(C2c3ccccc3[C@@H]3[C@H](c4ccccc42)C3(F)F)CC1 (stereo not given in full) | inactive |
| O=C(O)c1cccc(-c2noc(-c3ccccc3F)n2)c1 | 3.46 µM (active) |
| CC(C)Oc1ccc2c(=O)c(-c3ccccc3)coc2c1 | 12.3 µM (active) |
| Oc1cc(O)cc(/C=C/c2ccc(O)c(O)c2)c1 | 6.15 µM (active) |
| Cc1cccc(/C=C/c2ccccc2)n1 | 12.3 µM (active) |
| CCCS(=O)c1ccc2nc(NC(=O)OC)[nH]c2c1 (stereo not given) | 21.8 µM (active) |
| CC(C(=O)O)c1ccc(C(=O)c2ccccc2)s1 (stereo not given) | 8.69 µM (active) |
| CCC(C(=O)O)c1ccc(N2Cc3ccccc3C2=O)cc1 (stereo not given) | 6.9 µM (active) |
| CN(C)CCCSc1ccccc1NC(=O)/C=C/c1ccccc1 | 8.69 µM (active) |
| CCCC(=O)OC[C@@H](OC(=O)CCC)[C@@H](OC(=O)CCC)[C@H](Cn1c2nc(=O)[nH]c(=O)c-2nc2cc(C)c(C)cc21)OC(=O)CCC | inactive |
| O=C(O)[C@@H](c1ccc(OCc2ccc3ccccc3n2)cc1)C1CCCC1 | 13.8 µM (active) |
